From PubChem BioAssay
“And” between values parts separate entries of the source, which are not always exact repeats. Equal entries are not always repeated. Inconclusive results are not listed. For some of these results: Potency and affinity values are given separately. The source holds several records for some structures; these can differ, active in one and inactive in another. The source made the active and inactive calls.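 The calls were made as follows, unless noted: active = compounds whose cell count with miR-34 switched on is under 0.7 times the count with it off; inactive = the rest.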

How the values were obtained:
[1] = liver-stage malaria parasite growth inhibition, primary screen, cell-based, HepG2, luciferase luminescence, HepG2 viability (AID 624349; in the data active = parasite load remaining mostly below about 12%, no sharp cut-off; inactive = mostly above about 10%;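 also: 100% = mean of DMSO negative control wells on the same plate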); conditions: P. berghei liver stage in HepG2, luciferase luminescence, concentration not given here; parasite load remaining: stronger effect = lower value; viability: measured here: HepG2 viability without parasites
[2] = sensitizers of A549 cells to miR-34 induction, primary screen, imaging, A549 dox-inducible miR-34, nuclei and caspase counts (AID 1347080); conditions: A549 miR-34 inducible, Hoechst nuclei count, 48 h
[3] = survival rescue of mitochondrial mutant cells in low glucose, primary screen, MELAS cybrids, Rieske KO mouse fibroblasts, CellTiter-Glo (AID 1508586;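 active = mean z-score across replicates of 1.96 or higher in either the MELAS or the Rieske mutant cell line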;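 also: z relative to plate mean and SD of compound and empty wells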)
[4] = viability rescue of complex I mutant cybrids, primary screen, cell-based, galactose medium, ATP luminescence (AID 1645843;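 active = z-score of at least 1.8 in each of two replicates, scored against plate mean and spread of sample wells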;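 also: positive z means more ATP and so rescue of galactose-driven cybrid death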); conditions: complex I mutant cybrid cells, 72 h, stronger effect = higher value
[5] = biological target: ATP-dependent translocase ABCB1 (Homo sapiens) (UniProt P08183); test: MDR1 (ABCB1) efflux transporter inhibition, cell-based (AID 377; in the data active = fluorescence slope change above about 50%); conditions: MDR1-expressing cells, fluorescent substrate accumulation slope; stronger effect = higher value; concentration not given here
Sequence of ATP-dependent translocase ABCB1 (Homo sapiens) (P08183 whole entry, looked up): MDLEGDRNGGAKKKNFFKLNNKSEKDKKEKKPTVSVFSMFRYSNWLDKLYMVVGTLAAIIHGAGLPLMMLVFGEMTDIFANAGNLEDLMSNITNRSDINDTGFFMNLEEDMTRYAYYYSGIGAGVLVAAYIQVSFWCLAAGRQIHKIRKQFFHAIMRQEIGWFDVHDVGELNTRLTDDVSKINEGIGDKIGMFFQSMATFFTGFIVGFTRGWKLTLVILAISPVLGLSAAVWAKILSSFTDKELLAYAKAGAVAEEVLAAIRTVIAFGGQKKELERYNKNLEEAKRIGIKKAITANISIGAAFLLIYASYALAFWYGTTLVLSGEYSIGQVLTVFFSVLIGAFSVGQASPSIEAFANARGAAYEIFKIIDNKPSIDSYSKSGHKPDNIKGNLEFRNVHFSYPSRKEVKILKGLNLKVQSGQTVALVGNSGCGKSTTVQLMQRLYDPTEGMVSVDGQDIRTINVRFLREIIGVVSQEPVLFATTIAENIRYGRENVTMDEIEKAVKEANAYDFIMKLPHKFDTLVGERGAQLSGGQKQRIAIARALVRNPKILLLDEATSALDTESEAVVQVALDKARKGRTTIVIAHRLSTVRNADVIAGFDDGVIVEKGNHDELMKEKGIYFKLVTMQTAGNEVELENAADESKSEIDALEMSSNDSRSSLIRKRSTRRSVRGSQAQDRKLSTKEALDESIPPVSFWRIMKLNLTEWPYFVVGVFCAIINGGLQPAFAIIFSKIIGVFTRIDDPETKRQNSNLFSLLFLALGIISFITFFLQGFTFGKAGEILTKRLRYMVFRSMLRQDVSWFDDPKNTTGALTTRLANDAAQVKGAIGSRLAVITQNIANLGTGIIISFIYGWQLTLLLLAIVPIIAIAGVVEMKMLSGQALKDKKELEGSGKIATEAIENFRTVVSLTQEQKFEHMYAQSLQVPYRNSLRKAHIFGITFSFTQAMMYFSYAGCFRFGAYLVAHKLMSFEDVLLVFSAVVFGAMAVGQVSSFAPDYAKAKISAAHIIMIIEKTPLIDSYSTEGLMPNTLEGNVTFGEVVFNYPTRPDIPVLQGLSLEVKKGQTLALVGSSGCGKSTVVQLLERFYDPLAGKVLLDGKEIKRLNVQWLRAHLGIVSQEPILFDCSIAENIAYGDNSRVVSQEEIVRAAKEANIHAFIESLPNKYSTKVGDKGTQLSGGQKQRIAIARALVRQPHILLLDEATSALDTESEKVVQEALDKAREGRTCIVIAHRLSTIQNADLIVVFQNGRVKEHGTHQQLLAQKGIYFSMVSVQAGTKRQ

[6] = hESC survival regulators, cell-based (AID 493140; call rule not given here;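 also: cells exposed to compounds for four days before counting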); conditions: human embryonic stem cell survival screen; stronger effect = higher value
[7] = biological target: Mitogen-activated protein kinase 7 (Homo sapiens) (UniProt Q13164); test: ERK5 transactivation activators in reporter cells, primary screen, cell-based, HTS (AID 1508626;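 active = luciferase signal above three times the same-plate solvent-only control wells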;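 also: luciferase driven by Gal4-ERK5 fusion binding five Gal4 sites before minimal TATA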); conditions: HeLa Gal4-ERK5 transactivation, 18 h, at 5 µM, stronger effect = higher value
Sequence of Mitogen-activated protein kinase 7 (Homo sapiens) (Q13164 whole entry, looked up, the tested form may be a part): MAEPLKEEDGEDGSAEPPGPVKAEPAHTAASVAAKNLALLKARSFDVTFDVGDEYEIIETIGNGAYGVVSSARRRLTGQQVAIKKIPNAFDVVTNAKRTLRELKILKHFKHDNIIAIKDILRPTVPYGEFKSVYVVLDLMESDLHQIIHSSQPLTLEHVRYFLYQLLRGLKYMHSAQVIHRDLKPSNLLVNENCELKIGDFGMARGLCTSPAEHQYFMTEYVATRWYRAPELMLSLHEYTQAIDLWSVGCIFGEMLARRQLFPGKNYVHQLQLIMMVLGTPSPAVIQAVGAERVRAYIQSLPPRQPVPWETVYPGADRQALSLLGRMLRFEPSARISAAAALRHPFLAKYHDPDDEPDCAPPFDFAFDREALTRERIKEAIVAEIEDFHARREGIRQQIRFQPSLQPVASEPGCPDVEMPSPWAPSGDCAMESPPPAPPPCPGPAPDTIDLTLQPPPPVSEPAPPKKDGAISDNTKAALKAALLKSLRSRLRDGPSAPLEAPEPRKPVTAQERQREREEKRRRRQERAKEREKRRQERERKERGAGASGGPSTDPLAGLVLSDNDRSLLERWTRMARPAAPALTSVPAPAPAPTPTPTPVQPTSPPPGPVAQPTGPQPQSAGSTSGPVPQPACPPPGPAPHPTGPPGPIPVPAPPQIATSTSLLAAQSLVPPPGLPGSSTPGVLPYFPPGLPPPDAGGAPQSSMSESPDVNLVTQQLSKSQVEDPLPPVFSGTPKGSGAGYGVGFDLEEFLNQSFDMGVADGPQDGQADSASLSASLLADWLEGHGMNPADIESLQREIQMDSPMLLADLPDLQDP

[8] = mitochondrial permeability transition inhibitors (AID 1580; call rule not given here); conditions: isolated mitochondria, permeability transition inhibition
[9] = polyglutamine-triggered caspase-3 activation inhibitors, cell-based (AID 1583); conditions: polyglutamine-induced caspase-3 activation, cell assay; stronger effect = higher value;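 tested at 10 µM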
[10] = suppressors of polyQ aggregation in yeast, 75Q-TubU reporter (AID 1593); conditions: Yeast 75Q polyglutamine aggregation reporter
[11] = inhibitors of mitochondrial cytochrome c release, biochemical, purified mitochondria (AID 1603); conditions: stronger effect = lower value;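 also: mouse liver mitochondria challenged with calcium chloride; signal normalized to the plate average as 100%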
[12] = inhibitors of polyQ protein aggregation (AID 1604); conditions: polyglutamine-induced protein aggregation inhibition assay; stronger effect = higher value; tested at 2.5 µM
[13] = protection against mutant huntingtin cytotoxicity, PC12 cells, LDH release (AID 1610); conditions: PC12 mutant huntingtin toxicity, final LDH at 4 uM, stronger effect = lower value
[14] = enhancers of glutamate uptake in motor neurons, MN-1 cell line (AID 1612); conditions: MN-1 motor neuron cells, stronger effect = higher value;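 also: tested at 1 µM final; 0% = mean of DMSO vehicle wells on each plate; positive means more glutamate uptake than control and negative means less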
[15] = suppressors of polyglutamine aggregation in yeast, 75Q-TubH (AID 1616); conditions: S. cerevisiae 75Q-TubH polyglutamine aggregation suppression; stronger effect = higher value
[16] = rescue of polyQ-huntingtin neuronal dysfunction in worms, whole organism, C. elegans mechanosensory neurons, N-terminal huntingtin (AID 1599); conditions: touch response, stronger effect = higher value
[17] = reducers of polyQ inclusions in PC12 cells, cell-based, NGF-treated PC12, GFPQ80 (AID 1614); conditions: PC12 NGF-treated GFP-polyQ80 inclusion reduction;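 also: lower means fewer inclusions and 0 means no inclusions at all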
[18] = biological target: NAD(+) hydrolase SARM1 (Homo sapiens) (UniProt Q6SZW1); test: SARM1 TIR NADase inhibitors, cell lysate, NAD-Glo luminescence (AID 1508614;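 active = compound whose remaining NAD level is above about 45 nM, limit read from the data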;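 also: higher remaining NAD means stronger inhibition of SARM1 NADase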); conditions: SAM-TIR HEK293T lysate NADase, at 1 µM, stronger effect = higher value
Sequence of NAD(+) hydrolase SARM1 (Homo sapiens) (Q6SZW1 whole entry, looked up): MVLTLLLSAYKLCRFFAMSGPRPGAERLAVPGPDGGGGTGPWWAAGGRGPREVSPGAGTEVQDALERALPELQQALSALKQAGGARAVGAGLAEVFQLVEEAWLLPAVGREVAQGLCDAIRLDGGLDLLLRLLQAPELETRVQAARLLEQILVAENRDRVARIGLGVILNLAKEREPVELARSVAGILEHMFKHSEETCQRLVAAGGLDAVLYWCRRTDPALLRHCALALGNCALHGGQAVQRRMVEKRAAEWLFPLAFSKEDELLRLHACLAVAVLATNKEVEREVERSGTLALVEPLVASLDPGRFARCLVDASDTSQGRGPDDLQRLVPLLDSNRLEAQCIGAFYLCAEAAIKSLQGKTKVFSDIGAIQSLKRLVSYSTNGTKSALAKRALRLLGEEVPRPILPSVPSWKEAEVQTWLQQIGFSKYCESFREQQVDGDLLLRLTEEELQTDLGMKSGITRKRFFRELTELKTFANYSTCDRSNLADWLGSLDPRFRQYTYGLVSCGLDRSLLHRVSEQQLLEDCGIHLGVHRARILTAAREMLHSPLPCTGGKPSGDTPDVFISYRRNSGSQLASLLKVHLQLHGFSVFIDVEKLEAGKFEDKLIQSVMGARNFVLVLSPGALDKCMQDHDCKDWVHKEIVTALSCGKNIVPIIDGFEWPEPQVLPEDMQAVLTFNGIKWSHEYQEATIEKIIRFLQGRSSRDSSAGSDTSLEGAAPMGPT

[19] = measured here: relative caspase fold change +Dox/-Dox
[20] = measured here: total cells with miR-34 induction, stronger effect = lower value
[21] = measured here: total cells without miR-34 induction
[22] = MELAS cybrid survival, CellTiter-Glo 48 h, stronger effect = higher value
[23] = Rieske KO mouse fibroblast survival, CellTiter-Glo 72 h
[24] = stronger effect = lower value, cell number ratio, induced over uninduced

## CCCCC(C#N)(Cn1cncn1)c1ccc(Cl)cc1 (stereo not given)
[1]
  parasite load remaining: 18.9% (inactive)
  viability: 67.5%
[2]; stronger effect = lower value
  fold change: 0.938 (inactive)
[2]; [19]
  fold change: 1.46
[2]; [20]
  cell count: 9220
[2]; [21]
  cell count: 9830
[3]; [22]
  z-score: 0.49 (inactive)
[3]; [23]
  z-score: -0.243
[4]
  z-score: 0.815 (inactive)

## CC[C@]1(O)CCC2C3CCC4=CCCCC4C3CC[C@@]21C (stereo not given in full)
[2]; stronger effect = lower value
  fold change: 1.01 (inactive)
[2]; [19]
  fold change: 1.28
[2]; [20]
  cell count: 5670
[2]; [21]
  cell count: 5590
[4]
  z-score: -0.425 (inactive)

## CC(C)[C@]12OC1C1O[C@]13[C@]1(OC1CC1C4=C(CC[C@@]13C)C(=O)OC4)C2O (stereo not given in full)
[2]; [24]
  fold change: 0.971 (inactive)
[2]; [19]
  fold change: 1.93
[2]; [20]
  cell count: 2260
[2]; [21]
  cell count: 2320
[4]
  z-score: -1.85 (inactive)

## C[C@]12CC[C@H]3[C@@H](CC[C@]4(O)C[C@@H](O)CC[C@]34C=O)[C@@]1(O)CC[C@@H]2C1=CC(=O)OC1
[5]
  fluorescence slope change: 11.2% (inactive)
[6]
  survival: 1.42 (inactive)
[1]
  parasite load remaining: 0.385% (inactive)
  viability: 54%
[2]; stronger effect = lower value
  fold change: 1.08 (inactive)
[2]; [19]
  fold change: 0.794
[2]; [20]
  cell count: 773
[2]; [21]
  cell count: 713
[7]
  luciferase signal: 16 AU (inactive)

## CN[C@@H]1[C@@H](O)[C@@H](O[C@@H]2[C@@H](O)[C@H](O[C@H]3O[C@H]([C@@H](C)NC)CC[C@H]3N)[C@@H](N)C[C@H]2N)OC[C@]1(C)O
[1]
  parasite load remaining: 20.1% (inactive)
  viability: 64.5%
[2]; stronger effect = lower value
  fold change: 0.872 (inactive)
[2]; [19]
  fold change: 1.03
[2]; [20]
  cell count: 10000
[2]; [21]
  cell count: 11500
[3]; [22]
  z-score: 0.508 (inactive)
[3]; [23]
  z-score: 0.179

## CC1CCCC(O)CCCCCc2cc(O)cc(O)c2C(=O)O1 (stereo not given)
[2]; stronger effect = lower value
  fold change: 0.901 (inactive)
[2]; [19]
  fold change: 1.75
[2]; [20]
  cell count: 8720
[2]; [21]
  cell count: 9680
[4]
  z-score: -0.095 (inactive)

## CNc1ccc2oc(C[C@@H]3OC4(CC[C@@H]3C)O[C@H](C(C)C(=O)c3ccc[nH]3)[C@H](C)C[C@H]4C)nc2c1C(=O)O (stereo not given in full)
[8]
  EC50: 1000 nM (active)
[9]
  inhibition: 86.4%
[10]
  score: -0.79
[11]
  cytochrome c release ratio: 0.48
[12]
  inhibition of aggregation: 51.9%
[13]
  normalised LDH release: 1.68
[14]
  glutamate uptake change: -78%
[15]
  aggregation suppression score: -0.166
[2]; stronger effect = lower value
  fold change: 1.33 (inactive)
[2]; [19]
  fold change: 0.886
[2]; [20]
  cell count: 885
[2]; [21]
  cell count: 666

## CN1C[C@H](CO)C=C2c3cccc4[nH]cc(c34)C[C@H]21
[5]
  fluorescence slope change: 116% (active)
[9]
  inhibition: 16.6%
[10]
  score: 1.69
[16]
  rescue above control: 7.23
[11]
  cytochrome c release ratio: 1.6
[12]
  inhibition of aggregation: 44.9%
[14]
  glutamate uptake change: -16.1%
[17]
  inclusion score: 2
[15]
  aggregation suppression score: 1.67
[6]
  survival: 7.67 (inactive)
[1]
  parasite load remaining: 67.2% (inactive) and 71.4% (inactive)
  viability: 100% and 77.2%
[2]; stronger effect = lower value
  fold change: 0.809 (inactive)
[2]; [19]
  fold change: 1.6
[2]; [20]
  cell count: 8450
[2]; [21]
  cell count: 10400

## CCCCCC[C@H]1C(=O)O[C@H](C)C(NC(=O)c2cccc(NC=O)c2O)C(=O)O[C@@H](C)[C@@H]1OC(=O)CC(C)C (stereo not given in full)
[6]
  survival: 38.8 (inactive)
[1]
  parasite load remaining: 0.52% (inactive) and 0.28% (active)
  viability: 30.3% and 71%
[2]; stronger effect = lower value
  fold change: 1.21 (inactive)
[2]; [19]
  fold change: 0.771
[2]; [20]
  cell count: 3300
[2]; [21]
  cell count: 2720
[3]; [22]
  z-score: 0.402 (inactive)
[3]; [23]
  z-score: 0.0989

## CCC(C)(C)O
[2]; stronger effect = lower value
  fold change: 0.953 (inactive)
[2]; [19]
  fold change: 0.901
[2]; [20]
  cell count: 9020
[2]; [21]
  cell count: 9470
[18]
  remaining NAD: 10 nM (inactive)

## C#CC(C)(O)CC (stereo not given)
[2]; stronger effect = lower value
  fold change: 0.85 (inactive)
[2]; [19]
  fold change: 1.03
[2]; [20]
  cell count: 8040
[2]; [21]
  cell count: 9450
[18]
  remaining NAD: 10 nM (inactive)

## CCC1=C[C@@H]2CN3CCc4c([nH]c5ccccc45)[C@@](C(=O)OC)(C2)[C@@H]13
[1]
  parasite load remaining: 9.8% (inactive)
  viability: 47.4%
[2]; [24]
  fold change: 0.949 (inactive) and 0.823 (inactive)
[2]; [19]
  fold change: 1.22 and 0.88
[2]; [20]
  cell count: 8480 and 6230
[2]; [21]
  cell count: 8930 and 7580
[3]; [22]
  z-score: -0.196 (inactive) and 0.501 (inactive)
[3]; [23]
  z-score: -0.315 and -0.157

## C[C@]12CC[C@H](O)C[C@H]1CC[C@@H]1[C@@H]2CC[C@]2(C)[C@@H](C3=CC(=O)OC3)CC[C@]12O
[5]
  fluorescence slope change: 80.1% (active)
[6]
  survival: 11.7 (inactive)
[1]
  parasite load remaining: -9.15% (inactive) and 10.4% (inactive)
  viability: 40.6% and 30.9%
[2]; stronger effect = lower value
  fold change: 0.981 (inactive)
[2]; [19]
  fold change: 1.54
[2]; [20]
  cell count: 557
[2]; [21]
  cell count: 568
[3]; [22]
  z-score: -0.147 (inactive)
[3]; [23]
  z-score: 0.0544

## C[N+]1([O-])[C@@H]2CC(OC(=O)[C@H](CO)c3ccccc3)C[C@H]1[C@@H]1O[C@@H]12 (stereo not given in full)
[5]
  fluorescence slope change: 76.2% (active)
[6]
  survival: 10.4 (inactive)
[1]
  parasite load remaining: 3.97% (inactive) and 96.4% (inactive)
  viability: 30.6% and 90.4%
[2]; [24]
  fold change: 0.882 (inactive)
[2]; [19]
  fold change: 1.03
[2]; [20]
  cell count: 8380
[2]; [21]
  cell count: 9510
[3]; [22]
  z-score: -1.22 (inactive)
[3]; [23]
  z-score: -0.531

## CCC(=O)OC(Cc1ccccc1)(c1ccccc1)C(C)CN(C)C (stereo not given)
[6]
  survival: 8.25 (inactive)
[1]
  parasite load remaining: 85.5% (inactive)
  viability: 74.7%
[2]; stronger effect = lower value
  fold change: 0.896 (inactive)
[2]; [19]
  fold change: 0.845
[2]; [20]
  cell count: 9110
[2]; [21]
  cell count: 10200
[3]; [22]
  z-score: 0.276 (inactive)
[3]; [23]
  z-score: -0.451

## CN1CC[C@@]2(C)c3cc(O)ccc3N(C)[C@H]12
[1]
  parasite load remaining: 82.4% (inactive)
  viability: 73.5%
[2]; [24]
  fold change: 0.908 (inactive)
[2]; [19]
  fold change: 0.758
[2]; [20]
  cell count: 8570
[2]; [21]
  cell count: 9440
[3]; [22]
  z-score: 0.308 (inactive)
[3]; [23]
  z-score: 1.44

## CN1[C@@H]2CC[C@H]1CC(OC(=O)C1C=Nc3ccccc31)C2 (stereo not given in full)
[1]
  parasite load remaining: 130% (inactive)
  viability: 98.7%
[2]; [24]
  fold change: 0.853 (inactive) and 0.904 (inactive)
[2]; [19]
  fold change: 1.46 and 2.72
[2]; [20]
  cell count: 8760 and 8980
[2]; [21]
  cell count: 10300 and 9930
[3]; [22]
  z-score: 2.22 (active) and 0.522 (inactive)
[3]; [23]
  z-score: -0.387 and 0.113

## C[C@]12CCC3[C@@H](CC[C@@H]4C[C@H](O)CC[C@]34C)[C@@H]1CCC2=O (stereo not given in full)
[5]
  fluorescence slope change: 52.7% (active)
[6]
  survival: 4.25 (inactive)
[1]
  parasite load remaining: 68.6% (inactive)
  viability: 95.7%
[2]; stronger effect = lower value
  fold change: 0.895 (inactive)
[2]; [19]
  fold change: 1.16
[2]; [20]
  cell count: 8930
[2]; [21]
  cell count: 9980
[3]; [22]
  z-score: -0.449 (inactive)
[3]; [23]
  z-score: 0.448

## C[C@]12CC[C@@H](O)C[C@@H]1CC[C@@H]1[C@@H]2CC[C@]2(C)C(=O)CC[C@@H]12
[6]
  survival: 13.1 (inactive)
[1]
  parasite load remaining: 90.4% (inactive) and 71.8% (inactive)
  viability: 90.3% and 79.5%
[2]; stronger effect = lower value
  fold change: 0.869 (inactive)
[2]; [19]
  fold change: 1.48
[2]; [20]
  cell count: 8170
[2]; [21]
  cell count: 9410
[3]; [22]
  z-score: 0.119 (inactive)
[3]; [23]
  z-score: -0.286
